Results reported in PubChem BioAssay.
“And” between values parts separate entries of the source, which are not always exact repeats. Equal values may be shown once.

Assays:
[1] = system: Botulinum neurotoxin type F light chain protease (Clostridium botulinum); test: Clostridium botulinum type F light chain protease inhibitors, microsphere substrate cleavage, validation (AID 588459); conditions: multiplex microsphere protease substrate cleavage assay, flow cytometry; at 10 µM; active compounds read high
[2] = biological target: Botulinum neurotoxin type A (Clostridium botulinum) (UniProt P0DPI0); test: BoNT/A light chain protease inhibitors, biochemical, multiplex microsphere flow cytometry, validation set (AID 588460); conditions: at 10 µM, active compounds read high
[3] = biological target: Lethal factor (Bacillus anthracis) (UniProt P15917); test: Bacillus anthracis lethal factor inhibition, microsphere flow cytometry protease assay, validation at 10 µM (AID 588461); conditions: multiplex microsphere protease cleavage assay, active compounds read high

Measured: inhibition

O=C(O)c1ccc(C(=O)C(=O)c2ccccc2)cc1
inactive: [1] 1.6% | [2] 1.8% | [3] -6.8%

O=c1oc2c(CN3CCN(CCO)CC3)c(O)ccc2cc1-c1ccccn1
inactive: [1] -0.2% | [2] 0.8% | [3] -4.2%

CC12CCCCN1CCCc1c2[nH]c2ccccc12 (stereo not drawn)
inactive: [1] -1.1% | [2] -0.2% | [3] -11.1%

Fc1cccc(Cc2noc(CN3CCN(c4cnccn4)CC3)n2)c1
inactive: [1] 3.7% | [2] -1.3% | [3] 0.5%

O=C1NC2(Nc3ccccc31)C(=O)Nc1ccc(Br)cc12 (stereo not drawn)
inactive: [1] -0.5% | [2] -1% | [3] 6.8%

CC[C@H](CO)NCCN[C@H](CC)CO
inactive: [1] 2.2% | [2] -1.2% | [3] -10%

CC(=O)[C@@]1(O)CC[C@H]2[C@@H]3C[C@H](C)C4=CC(=O)C=C[C@]4(C)[C@@]3(F)[C@@H](O)C[C@@]21C
inactive: [1] -1.5% | [2] -1.1% | [3] 5.2%

Cc1ccc(N2CCN(C(=S)c3ccc(-c4cccc([N+](=O)[O-])c4)o3)CC2)cc1
inactive: [1] -0.6% | [2] -1.4% | [3] -5.3%

CCCCOc1ccc(OCCCN2CCOCC2)cc1
inactive: [1] -1.1% | [2] 0.4% | [3] -4.8%

CN(C)C(=O)CCCCCCCCC(=O)N(C)C
inactive: [1] -2.7% | [2] -0.9% | [3] -5.5%

COc1ccccc1/C=C/CN1CCN(Cc2ccc(F)cc2)C(CCO)C1 (stereo not drawn)
inactive: [1] 5.5% | [2] -0.2% | [3] -1.4%

CCCCCCCC(=O)OCC(O)CO (stereo not drawn)
inactive: [1] -6.1% | [2] -0.1% | [3] -2%

CC(=O)O[C@H]1CSC[C@H]1NC(=O)c1ccccc1
inactive: [1] -2.6% | [2] -1.2% | [3] -4.4%

CC1=CC(=O)c2ccccc2C1=O
inactive: [1] -2.1% | [2] -0.1% | [3] 6.7%

CC(=O)OCC(=O)C1=CCC2C3CCC4=CC(=O)C=CC4(C)C3(F)C(OC(C)=O)CC12C (stereo not drawn)
inactive: [1] 0.8% | [2] -0.6% | [3] 2.4%

Cc1ccc(S(=O)(=O)Oc2ccccc2/C=N/N=C(N)N)cc1
inactive: [1] 0.8% | [2] 1.3% | [3] -7.6%

CCN(CCCc1ccccc1)CCCc1ccccc1
inactive: [1] 1% | [2] -0.4% | [3] -2.4%

O=C(O)Cc1ccc(O)c(F)c1
inactive: [1] 2.3% | [2] -0.5% | [3] -3.6%

COc1ccccc1OS(=O)(=O)c1ccc(NC(C)=O)cc1
inactive: [1] -1.9% | [2] 1.2% | [3] 3%

O=C(Nc1cccc(-c2nc3ncccc3o2)c1)c1ccccc1
inactive: [1] 2.8% | [2] -0.9% | [3] -1.6%

Cc1nnc(SCC(=O)N2CCCC(C(=O)c3ccc(Cl)cc3)C2)o1 (stereo not drawn)
inactive: [1] 2.8% | [2] 0.9% | [3] -6.4%

CCOC(=O)c1oc2cc(O)cc(C)c2c(=O)c1-c1cscn1
inactive: [1] 1.4% | [2] 1.8% | [3] -2.6%

CCc1cc(=O)oc2cc(C)c(CN3CCCC(C)C3)c(O)c12 (stereo not drawn)
inactive: [1] 3.9% | [2] -0.1% | [3] -3.1%

NCCOc1ccccc1OCCN
inactive: [1] 1.6% | [2] -0.4% | [3] -4.4%

CCOC(=O)c1ccccc1NC(=O)c1ccc(F)cc1
inactive: [1] -1.8% | [2] -1% | [3] -0.1%

Cc1cnc(C(=O)N2CCCC(C(=O)c3ccc(Cl)cc3C)C2)cn1 (stereo not drawn)
inactive: [1] 1.4% | [2] 0.4% | [3] -0.9%

CCNCCC(CCC(C)C)c1ccc2c(c1)OCO2 (stereo not drawn)
inactive: [1] -3.1% | [2] -1.3% | [3] -0.1%

Cc1cc(C)nc(NS(=O)(=O)c2ccc(N)cc2)n1
inactive: [1] 1.3% | [2] 2.1% | [3] 3.4%

COC(=O)c1ccc(CC(=O)c2ccc(O)cc2O)o1
inactive: [1] -3.4% | [2] -0.8% | [3] -5.4%

NC(N)=NC(N)=Nc1ccc2ccccc2c1
inactive: [1] 3.6% | [2] 1% | [3] 1.8%

OCCN1CCN(CCCN2c3ccccc3Sc3ccc(Cl)cc32)CC1
inactive: [1] -0.8% | [2] 0.8% | [3] 1.2%

COC1(C)CC2C(CC1OC(=O)c1cc([N+](=O)[O-])cc([N+](=O)[O-])c1)C2(C)C (stereo not drawn)
inactive: [1] -3.2% | [2] -0.5% | [3] -5.5%

CC(NC(=O)OCc1ccccc1)C(=O)N1CC(O)CC1C(=O)O (stereo not drawn)
inactive: [1] 3.2% | [2] -0.7% | [3] 1.4%

CC(C)CC(=O)NC(NC(=O)CC(C)C)c1cccc([N+](=O)[O-])c1
inactive: [1] 1.7% | [2] -0.3% | [3] 3.9%

CC(=O)Nc1nnc(S(N)(=O)=O)s1
inactive: [1] 5.4% | [2] -0.3% | [3] -2.6%

CC(C)OC(=O)CC1C(=O)NCCN1C(=S)NC(=O)c1ccccc1Cl (stereo not drawn)
inactive: [1] -1.8% | [2] -0.4% | [3] -0.2%

O=C(CN1C(=O)C2CCc3[nH]c4ccccc4c3C2C1=O)N1CCCC1 (stereo not drawn)
inactive: [1] 0.5% | [2] 1.1% | [3] 4.3%

O=C1N[C@@H](Cc2cnc[nH]2)C(=O)N2CCC[C@@H]12
inactive: [1] 1.2% | [2] 0.3% | [3] -5.3%

CCNC(=O)c1c(N)sc2c1CCCCC2
inactive: [1] 0.9% | [2] -0.9% | [3] -5.1%

C[C@]12CC[C@@H]3c4ccc(O)cc4CC[C@H]3[C@@H]1CCC2=O
inactive: [1] 1.3% | [2] -2.2% | [3] -3.8%

COc1ccc(/C=C\c2cc(OC)c(OC)cc2CC[N+](C)(C)C)cc1OC
inactive: [1] 2% | [2] -1.4% | [3] 3.5%

Cc1ccc(C(=O)Nc2ccccc2C(=O)NC(C(=O)O)C(C)C)cc1 (stereo not drawn)
inactive: [1] 4.4% | [2] 0.5% | [3] -2%

O=C1CC(c2ccc(O)cc2)Oc2cc(O)cc(O)c21 (stereo not drawn)
inactive: [1] -2.6% | [2] -1.8% | [3] -0.4%

O=C1OC(c2ccc(O)cc2)(c2ccc(O)cc2)c2ccccc21
inactive: [1] -0.3% | [2] -0.8% | [3] -3.6%

CC1(C)Cc2ccccc2C(C(Cc2ccccc2)C(N)=O)=N1 (stereo not drawn)
inactive: [1] 0.5% | [2] 1.1% | [3] -3.2%

CCc1cc(C(N)=S)ccn1
inactive: [1] 1.9% | [2] 0.9% | [3] -2.7%

O=c1n(CCCN2CCN(c3cccc(Cl)c3)CC2)nc2ccccn12
inactive: [1] -5.2% | [2] -0.2% | [3] -1.3%

CN=C1c2cc3cc(OC)ccc3n2CCN1C
inactive: [1] -1.5% | [2] -0.6% | [3] -0.1%

COc1cc2c3c(c1)C1(C(=O)N3C(C)(C)C=C2C)C(C#N)=C(N)Oc2cc(C)oc(=O)c21 (stereo not drawn)
inactive: [1] 0.4% | [2] 2.4% | [3] -3.3%

CC[N+](C)(CC)CCOC(=O)C(O)(c1ccccc1)C1CCCCC1 (stereo not drawn)
inactive: [1] 4.8% | [2] 1.4% | [3] -1.1%

Cn1c(=O)oc2cc(S(=O)(=O)N3CCc4ccccc4C3)ccc21
inactive: [1] -0.9% | [2] -3% | [3] -3.5%

CN1CCN(CCCN2c3ccccc3Sc3ccc(Cl)cc32)CC1
inactive: [1] -3.9% | [2] -3.2% | [3] -10.3%

CN1CCN(C2=Nc3ccccc3Oc3ccc(Cl)cc32)CC1
inactive: [1] -0.8% | [2] -1.8% | [3] -3.9%

Cc1ccccc1NC(=O)NCCc1c[nH]c2ccccc12
inactive: [1] -1.9% | [2] -0.2% | [3] -3.6%

Cn1cc(C2N3CC4(C)CN2CC(C)(C3)C4=O)c2ccccc21 (stereo not drawn)
inactive: [1] 1% | [2] 1.7% | [3] -10.2%

CCCCN(CCCC)CCCOC(=O)c1ccc(N)cc1
inactive: [1] -1.6% | [2] 0.8% | [3] 1.4%

NCCc1ccc(O)c(O)c1
inactive: [1] -6.2% | [2] -3.5% | [3] -8.7%

Cc1ccc(OCCCCn2ccnc2C)c(C)c1
inactive: [1] -5.4% | [2] -1.6% | [3] -1.6%

N/C(=N\OS(=O)(=O)c1ccc2ccccc2c1)c1cccnc1
inactive: [1] -1.4% | [2] -0.9% | [3] 0.2%

Cc1cccc2c(=O)n3c(nc12)CCCCC3
inactive: [1] 0.4% | [2] -1.4% | [3] -10.4%

O=C1C(=O)N2C(=C1C(=O)N1CCCCCC1)c1ccccc1CC21CCCC1
inactive: [1] 0.3% | [2] 0.4% | [3] -3%

CC(C)(CO)CNC(=O)CC1C(=O)NCCN1CC(c1ccccc1)c1ccccc1 (stereo not drawn)
inactive: [1] 0.8% | [2] -0.4% | [3] 0.3%

Cc1ccc(S(=O)(=O)NC(=O)NN2CCCCCC2)cc1
inactive: [1] -4.6% | [2] -1.6% | [3] -4.1%

COc1cc2ccc(=O)oc2c(O)c1OCC=C(C)C
inactive: [1] -4.9% | [2] 1.4% | [3] 1.2%

Cc1ccc2c(c1)C(CCN)C(=O)N2Cc1ccccc1 (stereo not drawn)
inactive: [1] -1% | [2] 0.7% | [3] 6.7%

CCN(CC)CCNC(=O)c1ccc(NC(C)=O)cc1
inactive: [1] 3.4% and 3.6% | [2] 1.2% and -1.2% | [3] -6.2% and -1.6%
